This note sets out measurements from PubChem BioAssay.

Active and inactive are the calls of the source. Unless noted, how the calls were made is not given here.

Test [1] in a line: resazurin metabolic signal in HepG2 cells – cell-based, resazurin fluorescence, 24 h, PK04 Diversity Set, profiling panel (AID 1172). As to conditions: HepG2 viability, higher = more signal. For orientation: The colour change of resazurin is a common sign of viable cells or microbes.
Test [2] in a line: budding yeast growth changes without added modifier – OD600, strain BY4716, 24 h, basal condition, primary screen (AID 1173). To be noted: S. cerevisiae BY4716 growth, OD600, 24 h; higher = more signal, called active from +8 up or from −8 down.
A short description of test [3]: viability profiling in MM1S myeloma cells – cell-based, resazurin fluorescence, basal, 24 h, PK04 Diversity Set, profiling panel (AID 1174).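 Further: MM1S multiple myeloma cell line.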 To be noted: higher = more signal, called active from +8 up or from −8 down.
Test [4] deals with Dihydroorotate dehydrogenase (quinone), mitochondrial (Plasmodium falciparum (isolate 3D7)) (UniProt Q08210). As to the kind of experiment: inhibition of P. falciparum DHODH – biochemical, C-terminal His tag, absorbance 600 nm, primary screen (AID 1175).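 Further: recombinant parasite enzyme with a five histidine tag at its C terminus.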 As to conditions: PfDHODH enzyme, DCIP absorbance 600 nm; higher = more signal, called active from +8 up or from −8 down.
Test [5] can be described thus: inhibition of PAO1 biofilm formation – strain PAO1, LB-PBS medium, absorbance 600 nm, primary screen (AID 1176). As to conditions: P. aeruginosa PAO1 growth/biofilm, A600, 12 h; higher = more signal.
The nature of test [6]: growth modulation of vineyard yeast isolate – strain RM11-1a, OD600, basal, 24 h, primary screen (AID 1177).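 Further: cultures grown under basal conditions with no added stressor.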 To be noted: S. cerevisiae RM11-1a growth, OD600, 24 h; higher = more signal, called active from +8 up or from −8 down.
Test [7] is described as follows: growth of efflux-deficient E. coli DRC39 – strain DRC39, OD650, 24 h, E. coli filamentation inducers, primary screen (AID 1178).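 Further: growth measured as culture turbidity by optical density at 650 nm.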 To be noted: E. coli DRC39 acrAB, higher = more signal, called active from +8 up or from −8 down.
The nature of test [8]: growth of efflux-deficient E. coli DRC39 – strain DRC39, OD650, 48 h, E. coli filamentation inducers, primary screen (AID 1179).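 Further: screen aims at cell division blockers that make cells filament.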 As to conditions: E. coli DRC39 delta-acrAB growth, higher = more signal, called active from +8 up or from −8 down.
Test [9] can be described thus: viability profiling in RPMI8226 myeloma cells – cell-based, resazurin fluorescence, basal, 24 h, PK04 Diversity Set, profiling panel (AID 1180).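 Further: RPMI8826 multiple myeloma cell line at 5000 cells per well.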 To be noted: higher = more signal.
For test [10], the target named is E3 ubiquitin-protein ligase XIAP (Homo sapiens) (UniProt P98170). The experiment in a line: small molecules binding XIAP protein – biophysical, small-molecule microarray, fluorescence 635 nm, primary screen (AID 1181).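 Further: score merges 667 nm emission and signal to noise over triplicate slides.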 To be noted: higher = more signal.
Test [11] deals with XIP peptide (Xip251-270) binding. As to the kind of experiment: XIP fragment 251-270 binding compounds – biochemical, small-molecule microarray, fluorescence 635/667 nm, 0.1 µg/mL protein, primary screen (AID 1182). To be noted: fluorescent protein binding, 635 nm, higher = more signal, called active from +8 up or from −8 down.
A further test concerns XIP peptide (Xip251-270). As to the kind of experiment: compounds binding XIP fragment 251-270 – biochemical, small-molecule microarray, fluorescence 635/667 nm, 0.5 µg/mL protein, primary screen (AID 1183). As to conditions: fluorescence 635 nm, higher = more signal.
Test [12] can be described thus: blood-stage malaria parasite viability loss – strain 3D7, DAPI fluorescence, 100 nL, primary screen (AID 1184).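 Further: parasites grown inside human red blood cells in medium with human serum.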 To be noted: P. falciparum 3D7 growth, 3 d, higher = more signal.
Test [13] has as its target Homeobox protein Hox-A13 (Mus musculus) (UniProt Q62424). As to the kind of experiment: disruptors of Hoxa13 oligonucleotide interaction – biochemical, fluorescence polarization, labeled oligonucleotide, primary screen (AID 1185). To be noted: Hoxa13:DNA binding, 15 min, higher = more signal, called active from +8 up or from −8 down. On the technique in general: Polarisation of emitted light reports the rotation of a fluorescent probe.

A short description of test [14]: blockers of DNA damage checkpoint Chk1 activation – imaging, HeLa, hydroxyurea, phospho-Chk1 antibody, percent positive cells, primary screen (AID 1186). To be noted: hydroxyurea-induced phospho-Chk1 immunofluorescence imaging, higher = more signal.
Test [15] can be described thus: blockers of DNA damage checkpoint Chk1 activation – imaging, HeLa, hydroxyurea, phospho-Chk1 nuclear intensity, primary screen (AID 1187). As to conditions: hydroxyurea-induced phospho-Chk1 immunofluorescence imaging, higher = more signal.

Homeobox protein Hox-A13 (Mus musculus), sequence (Q62424 whole entry, looked up): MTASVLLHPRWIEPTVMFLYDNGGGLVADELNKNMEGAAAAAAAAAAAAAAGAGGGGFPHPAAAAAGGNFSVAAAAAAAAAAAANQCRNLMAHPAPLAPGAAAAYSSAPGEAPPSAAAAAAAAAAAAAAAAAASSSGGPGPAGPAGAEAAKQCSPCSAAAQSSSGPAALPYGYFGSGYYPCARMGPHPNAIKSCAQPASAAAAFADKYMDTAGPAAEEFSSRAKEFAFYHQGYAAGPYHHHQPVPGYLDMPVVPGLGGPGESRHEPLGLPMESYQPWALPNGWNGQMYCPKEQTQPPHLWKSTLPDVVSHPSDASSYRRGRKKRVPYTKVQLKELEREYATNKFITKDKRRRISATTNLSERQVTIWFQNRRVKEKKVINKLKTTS
Dihydroorotate dehydrogenase (quinone), mitochondrial (Plasmodium falciparum (isolate 3D7)), sequence (Q08210 whole entry, looked up): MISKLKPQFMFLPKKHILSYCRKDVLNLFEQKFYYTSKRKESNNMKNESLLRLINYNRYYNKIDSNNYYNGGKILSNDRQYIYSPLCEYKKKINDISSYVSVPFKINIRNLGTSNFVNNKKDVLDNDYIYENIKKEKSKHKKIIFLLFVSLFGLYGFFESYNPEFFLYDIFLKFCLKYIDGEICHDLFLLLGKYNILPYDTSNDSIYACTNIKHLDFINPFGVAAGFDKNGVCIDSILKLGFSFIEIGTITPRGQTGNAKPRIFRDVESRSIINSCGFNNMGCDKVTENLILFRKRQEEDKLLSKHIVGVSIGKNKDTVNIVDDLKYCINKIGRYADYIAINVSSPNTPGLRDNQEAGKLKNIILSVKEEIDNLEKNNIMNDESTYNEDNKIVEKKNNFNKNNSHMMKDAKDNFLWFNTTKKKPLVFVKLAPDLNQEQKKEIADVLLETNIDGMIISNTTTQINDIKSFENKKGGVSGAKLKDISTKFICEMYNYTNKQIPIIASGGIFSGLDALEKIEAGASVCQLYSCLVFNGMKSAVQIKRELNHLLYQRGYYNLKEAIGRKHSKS
E3 ubiquitin-protein ligase XIAP (Homo sapiens), sequence (P98170 whole entry, looked up, the tested form may be a part): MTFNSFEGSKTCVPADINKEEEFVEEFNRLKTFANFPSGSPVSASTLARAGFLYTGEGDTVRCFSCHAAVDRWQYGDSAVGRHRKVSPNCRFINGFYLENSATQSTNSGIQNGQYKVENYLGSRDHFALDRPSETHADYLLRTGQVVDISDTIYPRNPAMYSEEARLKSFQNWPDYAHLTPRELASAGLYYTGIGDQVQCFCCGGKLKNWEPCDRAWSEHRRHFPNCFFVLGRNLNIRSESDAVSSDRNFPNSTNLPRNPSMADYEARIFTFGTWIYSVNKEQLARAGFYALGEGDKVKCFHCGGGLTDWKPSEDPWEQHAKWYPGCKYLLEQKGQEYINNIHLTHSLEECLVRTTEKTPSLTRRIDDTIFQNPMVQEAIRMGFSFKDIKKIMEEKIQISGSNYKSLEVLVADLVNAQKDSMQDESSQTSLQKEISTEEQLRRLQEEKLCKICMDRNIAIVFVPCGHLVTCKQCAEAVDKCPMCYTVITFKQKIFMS

For `CCCCCCc1nc(Cc2cc(OC)c(OC)c(OC)c2)cc2c1[Si](C(C)C)(C(C)C)OC2`, the z-score was 0.842 in [1]; 0.273 (inactive) in test [2]; 0.0456 (inactive) in [3]; -0.215 (inactive) in test [5]; -0.0979 (inactive) in [6]; -0.284 (inactive) in test [7]. Moreover, the z-score in test [8] is -0.279 (inactive); in [9], -0.295; in test [12], -2.67; in test [13] it was -3.54 (inactive); in test [14], -1.16 (inactive); in test [15], -0.743 (inactive). The composite z-score in test [4] is -2.69 (inactive); in [10] it was 0.0009; in [11], 0.181 (inactive); with XIP peptide (Xip251-270), 0.0776.
Take `COC(=O)[C@@]1(Cc2ccc(F)cc2)[C@H]2c3cc(C(=O)N4CCCC4)n(CCc4c[nH]c5ccccc45)c3C[C@H]2CN1C(=O)c1ccccc1`: the z-score in test [1] is -1.03; in [2], 1.74 (inactive); in test [3] it was -2.23 (inactive); in test [5] it was 0.343 (inactive); in test [6] it was 0.0323 (inactive); in test [7] it was -1.4 (inactive). Moreover, the z-score is -0.319 (inactive) in test [8]; -2.94 in [9]; -1.55 in [12]; -3.15 (inactive) in test [13]; 0.916 (inactive) in [14]; 0.634 (inactive) in test [15]. The composite z-score is -0.106 (inactive) in test [4], -0.018 in [10], 0.0236 (inactive) in test [11] and 0.714 in the test with XIP peptide (Xip251-270).
`CC(c1ccccc1)C(O)C1C=CC2C(=O)N(C)C(=O)C2N1Nc1ccccc1` (centres undefined): the z-score in test [1] is -0.705; in test [2], -0.0181 (inactive); in [3], -1.27 (inactive); in test [5], 0.944 (inactive); in test [6] it was -0.0455 (inactive); in test [7], -1.12 (inactive). For the same compound, the z-score in test [8] is -0.374 (inactive); in test [9] it was -1.1; in test [12], 0.139; in [13], -3.9 (inactive); in test [14] it was 0.378 (inactive); in test [15], -0.484 (inactive). Further, the composite z-score in test [4] is -0.475 (inactive); in [10], -0.0654; in test [11], 0.255 (inactive); in the test on XIP peptide (Xip251-270), 0.726.
Turning to `CN(C)C(=O)[C@]1(Cc2ccccc2CN=[N+]=[N-])N=C(c2ccc(OCCCO)cc2)O[C@@H]1c1ccccc1`, the z-score in test [1] was 0.747; in [2], -0.948 (inactive); in test [3] it was -0.535 (inactive); in test [5] it was -0.137 (inactive); in test [6] it was 0.787 (inactive); in test [7], 0.294 (inactive). For the same compound, the z-score in [8] was -0.296 (inactive); in test [9], -1.16; in [12], -2.78; in test [13], -6.11 (inactive); in [14] it was -0.52 (inactive); in [15] it was -0.266 (inactive). Moreover, the composite z-score in [4] was -0.366 (inactive); in test [10] it was -0.127; in test [11] it was 0.908 (inactive); in the test with XIP peptide (Xip251-270) it was 0.738.
On to `COc1ccc(CCNC(=O)[C@@H]2c3ccccc3C(=O)N(C3CCCCC3)[C@H]2c2ccc(CO)cc2)cc1`, for which the z-score in test [1] is -0.0966; in [2] it was 0.162 (inactive); in test [3], -0.298 (inactive); in [5], 1.32 (inactive); in test [6], 0.726 (inactive); in [7], -0.712 (inactive). Besides, the z-score in test [8] is -1.39 (inactive); in test [9], 0.978; in [12], -1.76; in [13] it was -3.32 (inactive); in test [14] it was 0.183 (inactive); in test [15], -0.0923 (inactive). The composite z-score was 0.77 (inactive) in [4], -0.0349 in [10], 0.09 (inactive) in test [11] and 0.658 in the test with XIP peptide (Xip251-270).
Regarding `O[C@@H](Cc1ccccc1)[C@@H](/C=C/C1CC1)N(CC#Cc1ccccc1)Cc1ccccc1Br`, the z-score in test [1] is 1.67; in test [2], 0.365 (inactive); in [3], 1.14 (inactive); in test [5], -0.59 (inactive); in [6], 1.43 (inactive); in test [7], -0.419 (inactive). Further, the z-score in test [8] is -0.232 (inactive); in test [9], 2.14; in test [12], -2.81; in [13] it was -0.167 (inactive); in test [14], -0.36 (inactive); in test [15], -0.214 (inactive). Besides, the composite z-score is 0.63 (inactive) in [4], 0.339 in [10], -0.112 (inactive) in [11] and 0.13 in the test with XIP peptide (Xip251-270).
For `CCCCC(=C=CC[C@H](O)c1ccc(OCCO)cc1)CCO`, the z-score in test [1] was -0.0738; in test [2] it was -2.31 (inactive); in test [3] it was -0.149 (inactive); in test [5] it was 0.154 (inactive); in test [6], -0.162 (inactive); in [7] it was -1.28 (inactive). Also, the z-score in [8] was -1.06 (inactive); in [9], 0.0466; in test [12], -1.17; in test [13], -4.31 (inactive); in test [14] it was -0.373 (inactive); in test [15], -0.317 (inactive). Further, the composite z-score in test [4] is -0.32 (inactive); in [10], 0.0365; in test [11], 0.0643 (inactive); in the test with XIP peptide (Xip251-270) it was 0.256.
With `COc1ccc([Si](C)(C)[C@@H]2[C@@H](CCO)O[C@]3(C(=O)N(Cc4ccccc4)c4ccc(NC(=O)[C@H](C)O)cc43)[C@H]2C)cc1`, the z-score in test [1] was -4.57; in test [2], 2.31 (inactive); in test [3], -6.39 (inactive); in [5] it was 1.45 (inactive); in test [6] it was 5.11 (inactive); in test [7], 0.912 (inactive). The z-score in test [8] is 0.477 (inactive); in [9], -6.12; in [12], -2.83; in test [13], -6.12 (inactive); in test [14], -0.178 (inactive); in test [15], -0.305 (inactive). In addition, the composite z-score is -0.347 (inactive) in [4], 0.157 in test [10], 0.816 (inactive) in [11] and 0.606 in the test on XIP peptide (Xip251-270).
For `NC(=O)NCC#Cc1ccc2c(c1)[C@]1(C(=O)N2)[C@H](c2ccccc2OCCO)N2[C@H](c3ccccc3)[C@H](c3ccccc3)OC(=O)[C@H]2[C@@H]1C(=O)O`, the z-score in test [1] was 1.87; in test [2], -0.462 (inactive); in test [3] it was 0.877 (inactive); in test [5], -0.0199 (inactive); in [6] it was -0.246 (inactive); in test [7], 0.614 (inactive). Besides, the z-score in test [8] is -0.727 (inactive); in test [9], 0.327; in test [12], -0.373; in test [13] it was -7.04 (inactive); in [14], 0.109 (inactive); in test [15] it was 0.239 (inactive). Further, the composite z-score in test [4] is -1.96 (inactive); in [10], -0.287; in [11], 0.654 (inactive); in the test with XIP peptide (Xip251-270), 0.418.
